Laboratory results as given in PubChem BioAssay (Tox21).
Inconclusive results are not listed. The source made the active and inactive calls. Calls follow the shape of the dose curve; as a rule, active = well fitted cell-killing curve with a large enough effect in the repeat runs; inconclusive = weak or mixed curves, or effect the other way; inactive = no such curve, though single readings can be large or run the other way.

Test: qHTS assay to identify small molecule antagonists of the glucocorticoid receptor (GR) signaling pathway - cell viability counter screen (AID 720693); also: nearly all actives have a fitted effect of over 55% in size
Settings: GR-bla HeLa viability, CellTiter-Glo luminescence, 18 h, with 5 nM dexamethasone present; series mostly up to 58.5 µM

SMILES | outcome
CN(C)CCCN1c2ccccc2CCc2ccc(Cl)cc21 | inactive
C/C=C(\C)C#N | inactive
NCCc1cnc[nH]1 | inactive
CCN(CC)CCNC(=O)c1cc(S(C)(=O)=O)ccc1OC | inactive
N=C(N)c1ccccc1 | inactive
Cc1[nH]c(=O)c(C#N)cc1-c1ccc2nccn2c1 | inactive
CCOC(=O)[C@H](CCc1ccccc1)N[C@@H](C)C(=O)N1[C@H](C(=O)O)C[C@@H]2CCC[C@@H]21 | inactive
CCCN1CCCC[C@H]1C(=O)Nc1c(C)cccc1C | inactive
CCn1ccnc1CC1COc2ccccc2O1 (stereo unspecified) | inactive
CC(C)(CC(=O)O)C(=O)O | inactive
NC(=O)Nc1ccccc1 | inactive
C=CCCCCCCCCC=O | inactive
C[N+](C)(C)CC(O)CC(=O)[O-] (stereo unspecified) | inactive
O=C1CCCN1C1CCCCC1 | inactive
O=C(O)CNC(=O)c1ccc([N+](=O)[O-])cc1 | inactive
CC/C=C\CC/C=C/C(OCC)OCC | inactive
Nc1ccc(S(=O)(=O)Nc2ccnn2-c2ccccc2)cc1 | inactive
c1ccc(CC2=NCCN2)cc1 | inactive
COC(=O)[C@@H](N)Cc1ccc(O)c(O)c1 | inactive
Cn1c(N)c(N=O)c(=O)n(C)c1=O | inactive
CCSC(=O)N(CC(C)C)CC(C)C | inactive
CC(=O)OCC(CCn1cnc2cnc(N)nc21)COC(C)=O | inactive
CN1CC(=O)NC1=N | inactive
CCC=O | inactive
CC(=O)OCC(=O)[C@@]1(O)CCC2C3CCC4=CC(=O)CC[C@]4(C)C3[C@@H](O)C[C@@]21C (stereo partly specified) | inactive
O=C(O)CCCl | inactive
